Test results taken from PubChem BioAssay (NCATS).
Values without a mark were called inactive. The call rests on the fitted dose curve; in most records, active means well fitted curve in the direction sought with a large enough effect; inactive means no such curve, though single readings can be large or run the other way.

target: Alpha-galactosidase (Coffea arabica) (UniProt Q42656); assay: Counterscreen for Glucocerebrosidase Inhibitors: qHTS Assay for Coffee Bean alpha-Galactosidase at pH 5.9 (AID 998); settings: coffee bean alpha-galactosidase enzyme assay; series mostly up to 76.9 µM; activity, negative = inhibition: at the top concentration;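 further: plate controls were uninhibited enzyme for no effect and no-enzyme basal signal for full effect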
Outline: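 Fluorogenic 4-MU substrate hydrolysis, 80 uM substrate and 2 nM coffee bean alpha-galactosidase, pH 5.9 citrate buffer, 20 min at room temperature, then NaOH/glycine stop. Titration 0.7 nM–77 uM, normalized to no-enzyme and enzyme controls, AC50 via Hill equation.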

Alpha-galactosidase (Coffea arabica), sequence (Q42656 whole entry, looked up): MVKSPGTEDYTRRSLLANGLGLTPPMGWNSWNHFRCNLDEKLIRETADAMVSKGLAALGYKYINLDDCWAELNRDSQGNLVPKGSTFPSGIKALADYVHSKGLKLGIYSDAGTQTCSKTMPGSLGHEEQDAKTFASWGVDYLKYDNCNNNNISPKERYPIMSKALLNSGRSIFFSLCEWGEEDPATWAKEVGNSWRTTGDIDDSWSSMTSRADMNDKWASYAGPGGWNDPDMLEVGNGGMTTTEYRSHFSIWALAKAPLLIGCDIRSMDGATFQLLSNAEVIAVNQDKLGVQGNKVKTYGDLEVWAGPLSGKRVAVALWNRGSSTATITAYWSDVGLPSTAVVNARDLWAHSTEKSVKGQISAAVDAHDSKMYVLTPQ

| SMILES | activity, negative = inhibition [%] |
| --- | --- |
| CN/C(=C\[N+](=O)[O-])NCCSCc1ccc(CN(C)C)o1 | 1.63 |
| CN1CCN(CCCN2c3ccccc3Sc3ccc(C(F)(F)F)cc32)CC1 | -3.08 |
| CC(C)(C)NC(=O)[C@H]1CC[C@H]2[C@@H]3CC[C@H]4NC(=O)C=C[C@]4(C)[C@H]3CC[C@]12C | -0.442 |
| Cc1oncc1C(=O)Nc1ccc(C(F)(F)F)cc1 | -1.38 |
| CC(=O)CCCCn1c(=O)c2c(ncn2C)n(C)c1=O | 1.26 |
| Cn1cnc([N+](=O)[O-])c1Sc1ncnc2nc[nH]c12 | -0.0624 |
| CC/C(=C(\c1ccccc1)c1ccc(OCCN(C)C)cc1)c1ccccc1 | -5.14 |
| Cc1cn([C@H]2C=C[C@@H](CO)O2)c(=O)[nH]c1=O | 2.02 |
| CN1CCN(C2=Nc3ccccc3Oc3ccc(Cl)cc32)CC1 | -3.13 |
| Cn1ccc2cc3c(cc21)CCN3C(=O)Nc1cccnc1 | -2.52 |
| CC1=C(/C=C/C(C)=C/C=C/C(C)=C/C(=O)Nc2ccc(O)cc2)C(C)(C)CCC1 | -8.62 |
| COc1ccc(Cc2nccc3cc(OC)c(OC)cc23)cc1OC | -1.9 |
| CCOC(=O)c1ncn2c1CN(C)C(=O)c1cc(F)ccc1-2 | -0.989 |
| CN[C@H]1CC[C@@H](c2ccc(Cl)c(Cl)c2)c2ccccc21 | -2.76 |
| Nc1ncn([C@@H]2O[C@H](CO)[C@@H](O)[C@H]2O)c(=O)n1 | -2.25 |
| NC(=O)OCC(COC(N)=O)c1ccccc1 | 1.61 |
| CCN(CC)CCNC(=O)c1cc(Cl)c(N)cc1OC | 0.841 |
| Cc1ccc(S(=O)(=O)NC(=O)NN2CCCCCC2)cc1 | -1.21 |
| NC(=O)NO | 2.38 |
| Cc1ccc(S(=O)(=O)N[C@@H](CCCCN)C(=O)CCl)cc1 | -2.89 |
| CC(C)NCC(O)COc1cccc2[nH]ccc12 (stereo not given) | 0.239 |
| CC(=O)Nc1nnc(S(N)(=O)=O)s1 | 1.75 |
| CCCC(CCC)C(=O)O | -1.59 |
| CN(C)C(=O)C(CCN1CCC(O)(c2ccc(Cl)cc2)CC1)(c1ccccc1)c1ccccc1 | -7.18 |
| Nc1ccncc1 | -1.71 |
| Nc1nc2c(ncn2COCCO)c(=O)[nH]1 | 1.73 |
| CC1=NS(=O)(=O)c2cc(Cl)ccc2N1 | -2.12 |
| Nc1nc2c(ncn2COC(CO)CO)c(=O)[nH]1 | 1.73 |
| COc1ccc(Cl)cc1C(=O)NCCc1ccc(S(=O)(=O)NC(=O)NC2CCCCC2)cc1 | -0.599 |
| NS(=O)(=O)Cc1noc2ccccc12 | 2.45 |
